The list is not random: actives were taken first. Their share in the collection is about 2%.
ABCB6 inh MLPCN – human ABCB6 transporter inhibition. Q9NP58. K562-ABCB6 porphyrin accumulation, flow cytometry, 1 h; active compounds read low. fluorescence ratio to DMSO, % at 10 µM. 360,000 compounds, 0.19% hits. AID 602162;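 active = fluorescence ratio to DMSO below 75%, the collection mean minus 3 SD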;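 also: signal is porphyrin accumulated inside mitochondria; 100% equals median channel fluorescence of DMSO control wells; lower ratio means ABCB6 inhibition with less porphyrin fluorescence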
Target sequence (Q9NP58 whole entry, looked up): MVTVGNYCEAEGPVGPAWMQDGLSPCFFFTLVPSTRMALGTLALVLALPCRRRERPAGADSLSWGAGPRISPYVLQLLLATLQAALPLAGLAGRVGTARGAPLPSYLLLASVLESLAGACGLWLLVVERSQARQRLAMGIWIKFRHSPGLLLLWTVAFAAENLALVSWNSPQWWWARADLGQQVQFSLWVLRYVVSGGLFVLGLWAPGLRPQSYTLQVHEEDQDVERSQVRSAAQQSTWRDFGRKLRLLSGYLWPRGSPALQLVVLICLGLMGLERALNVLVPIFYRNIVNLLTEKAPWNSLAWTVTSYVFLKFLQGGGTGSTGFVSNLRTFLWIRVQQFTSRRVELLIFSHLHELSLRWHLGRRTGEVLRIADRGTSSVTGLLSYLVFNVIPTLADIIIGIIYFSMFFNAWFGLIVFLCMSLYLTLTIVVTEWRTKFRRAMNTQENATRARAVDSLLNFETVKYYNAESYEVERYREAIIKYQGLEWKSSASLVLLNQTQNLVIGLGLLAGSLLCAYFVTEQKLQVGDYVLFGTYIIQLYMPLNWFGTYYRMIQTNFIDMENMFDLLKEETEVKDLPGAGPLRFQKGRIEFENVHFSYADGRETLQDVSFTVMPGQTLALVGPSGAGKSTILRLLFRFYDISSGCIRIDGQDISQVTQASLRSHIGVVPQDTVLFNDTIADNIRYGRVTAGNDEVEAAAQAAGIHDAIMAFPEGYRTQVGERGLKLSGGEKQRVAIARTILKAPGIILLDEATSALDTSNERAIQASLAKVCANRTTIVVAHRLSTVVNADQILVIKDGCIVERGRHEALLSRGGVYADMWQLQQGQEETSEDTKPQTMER
NR1D1 modulator – modulators of human Rev-erb alpha DNA binding; activity, % at 10 µM; P20393; Rev-erbα–FITC-DNA binding, fluorescence polarization, 90 min; 370,000 compounds, 0.79% hits;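 active = activity above about 14%, limit read from the data; passing the limit was not always enough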;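 also: 0% = DMSO wells with 35 nM protein and 100% = DMSO wells with 750 nM protein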
PG9 Ab binder – small molecules binding HIV-1 gp120 antibody PG9; TR-FRET gp120-PG9 antibody binding; inhibition, % at 6.7 µM; 360,000 compounds, 0.43% hits; in the data active = inhibition above about 8.5%
VLA-4 inh – inhibition in a human VLA-4 binding assay; VLA-4 expressing cells, ligand binding flow cytometry; inhibition, % (about 7 µM as worked out from the volumes in the protocol); 330,000 compounds, 0.2% hits; in the data active = inhibition above about 50%
Exocytosis inh – lytic granule exocytosis inhibition. TALL-104 LAMP-1 surface exposure, flow cytometry; cells stimulated with thapsigargin and PMA. inhibition, % at 10 µM. 360,000 compounds, 0.66% hits. AID 651702;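 active = inhibition above about 55%, limit read from the data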
Exocytosis CP01 – blocks lytic granule exocytosis | shares compounds with Exocytosis inh | TALL-104 cells, LAMP-1 externalization, flow cytometry; stimulated with PMA plus thapsigargin | inhibition, % at 10 µM | 1,500 compounds, 11% hits | AID 651954; in the data active = inhibition above about 60%;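 also: 0% = stimulated vehicle wells and 100% = unstimulated wells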
The depositor's hits bear a star; x = not tested or not shown.

SMILES	ABCB6 inh MLPCN	NR1D1 modulator	PG9 Ab binder	VLA-4 inh	Exocytosis inh	Exocytosis CP01
COc1ccc(-n2sc3ccccc3c2=O)cc1	97	1	0	x	84*	100*
COc1cccc(-c2csc(NC(=O)Nc3ccccc3)n2)c1	84	6	2	2	88*	-3
CC(=O)c1sc2nc(C)c3c(c2c1N)CCCC3	98	-3	0	-11	62*	-5
OC(c1ccccc1)(c1ccccc1)C1CCN(CCCOc2ccc(-c3ccncc3)cc2)CC1	x	3	2	x	x	x
O=C(NC1CCCCN(Cc2cccc(F)c2)C1=O)c1ccc2ccccc2c1 (configuration not stated)	x	4	x	x	x	x
CCCCCCCCN1C(=O)[C@@H](CC(=O)NCCCN2CCCC2=O)C[C@@]2(C(=O)OC)C1=C[C@H](COCc1ccccc1)O[C@@H]2C	x	-2	x	x	x	x
O=C(NCc1c(F)cccc1F)C1C2C=CC3(CN(Cc4ccccc4)C(=O)C13)O2 (configuration not stated)	x	7	x	x	x	x
COc1ccc(C2C(C(=O)N3CCN(c4ccccc4C)CC3)CC(=O)N2c2ccc(OC)cc2)cc1 (configuration not stated)	x	11	x	x	x	x
CC(C)N1CCc2c(-c3nc4ccccc4s3)csc2C1	x	4	x	x	x	x
CN1CCN(Cc2nc3ccccc3c(=O)n2Cc2nc(-c3ccc([N+](=O)[O-])cc3)cs2)CC1	109	-2	-2	-23	75*	97*
Cc1onc(-c2ccccc2)c1C(=O)N1CCN(C(=O)C(=O)c2cccc(C(F)(F)F)c2)CC1	x	-6	-1	x	x	x
CCCC1CCC2(CC1)CCC2OC(=S)Nc1ccc(Br)cc1 (configuration not stated)	x	2	x	x	x	x
Cc1ccc(S(=O)(=O)N2CCOCC2)cc1NC(=O)CN1CCC(Cc2ccccc2)CC1	107	1	0	21	71*	-13
Cc1noc(C)c1S(=O)(=O)N(CC(=O)NC(C)c1ccccc1)c1ccc(C(C)C)cc1 (configuration not stated)	100	2	-1	3	70*	-4
CC(=O)Nc1cc(-c2ccccc2F)cn2c(-c3ccccc3)cnc12	103	-5	-2	x	79*	94*
CCCn1cc(SCC(=O)NCC2CCCO2)c2ccccc21 (configuration not stated)	98	-2	-1	-7	-2	x
COc1ccc(N(CC(=O)NCCC2=CCCCC2)S(=O)(=O)c2ccccc2)cc1	103	4	2	5	62*	-5
O=C(CCN1CCN(C(=O)c2ccccc2)CC1)c1ccc(Br)cc1	95	3	0	2	82*	15
CCOC(=O)C1=C(Nc2ccc(Br)cc2)C(=O)N(CC)C1	x	-1	-1	x	x	x
COc1ccc(N2CCN(CCNS(=O)(=O)c3ccccc3[N+](=O)[O-])CC2)cc1	x	3	x	x	x	x
O=C(O)Cc1sc(=O)[nH]c1O	95	-2	-1	x	97*	-14
O=C(CSc1nnc(-c2cccnc2)n1-c1ccc(Cl)cc1)Nc1ccc(S(=O)(=O)Nc2nccs2)cc1	x	1	x	x	x	x
COCCCNC(=S)N1CCN(c2nc(C)nc3sc4c(c23)CCCC4)CC1	96	4	1	4	66*	-3
COc1cc(Cl)c(CN2CCCC(CO)(Cc3ccccc3F)C2)cc1OC (configuration not stated)	99	10	0	8	66*	-13
COC(=O)[C@]12C[C@H](CC(=O)N3CCOCC3)C(=O)N(Cc3ccc4c(c3)OCO4)C1=C[C@H](C(C)(C)C)O[C@@H]2C	x	-6	0	x	x	x
SMILES	ABCB6 inh MLPCN	NR1D1 modulator	PG9 Ab binder	VLA-4 inh	Exocytosis inh	Exocytosis CP01
Cc1ccc2nc(-c3ccc(NC(=O)CNC4CC4)cc3)sc2c1	99	-1	2	x	74*	28
Cc1ccccc1N1C(=O)CC(Sc2nnc(-c3ccccc3)o2)C1=O (configuration not stated)	94	4	7	15	88*	54
CN(C(=O)c1ccc(OC2CCN(S(=O)(=O)N(C)C)CC2)cc1)C1CCCCC1	100	-1	-1	2	64*	-1
O=C1C=C[C@H]2CC[C@@H](O)[C@@H]1[C@@H]2Sc1ccccc1	x	8	x	x	x	x
Cc1cc(N2CCNC[C@H]2C)ccc1N1CCN(Cc2ccccc2)[C@@H](C)C1	x	-3	-2	x	x	x
Cc1cc(CNC(=O)COc2ccc([N+](=O)[O-])cc2)c2ccccc2n1	103	0	-3	2	60*	-14
CCOC(=O)C1Nc2c(cc(C(F)(F)F)cc2[N+](=O)[O-])C2c3ccccc3CC12 (configuration not stated)	96	2	-1	-8	76*	-13
COc1ccc(CN(C)CC2CCCN(CCc3ccc(F)cc3)C2)c(OC)c1OC (configuration not stated)	99	-3	-3	4	70*	-2
CN(C)CCCN(C(=O)CCc1ccccc1)c1nc2ccc(Cl)cc2s1	109	-1	3	27	72*	51
Cc1ccc2oc(C(=O)N(C)Cc3ccc(C)o3)c(C)c2c1	98	4	-3	15	81*	24
Cc1ccc2c(c1)C1CS(=O)(=O)N(CC(C)C)C(=O)N1C2 (configuration not stated)	x	-10	x	x	x	x
N#Cc1ccsc1NC(=O)CCN1CCN(C(c2ccccc2)c2ccccc2)CC1	101	6	-3	5	77*	-10
CCOc1ccccc1N(CC(=O)NC1CCCCC1)S(=O)(=O)c1ccc(C)cc1	104	6	1	-1	93*	-12
CCc1ccc(N(C(C)=O)C2C=CS(=O)(=O)C2)cc1 (configuration not stated)	99	7	-1	-12	75*	-13
Cc1noc(C)c1S(=O)(=O)N1CCCc2nc(-c3ccc(Br)cc3)ccc21	x	-3	1	x	x	x
CCCN1CCCCC(NC(=O)c2cccs2)C1=O (configuration not stated)	x	3	-1	x	x	x
Cc1cccc(C(=O)OCC(=O)NC(=O)c2ccccc2)c1O	100	-2	1	4	-1	x
O=C1CCC[C@@H]2C[C@@]3(C[C@@H]4CCN1[C@H]24)Nc1cc(Cl)ccc1NC3=NC1CCCCC1	104	2	1	x	76*	-12
COc1ccc(CN2CCCC(CO)(Cc3ccc(F)cc3)C2)c(OC)c1OC (configuration not stated)	99	7	-1	16	61*	-15
CC(=NNC(=O)CSc1nnc(-c2ccccc2)n1-c1ccccc1)c1ccc2ccccc2c1	x	-6	x	x	x	x
Cn1c(=O)c(NC2CCCCC2)c2c3c(cccc31)C(=O)c1ccccc1-2	529	11	-2	x	90*	101*
Cc1ccc(NS(=O)(=O)c2cc(C(=O)NCc3cccnc3)ccc2C)cc1	106	-3	1	9	63*	-14
